We go through 43 compounds from PubChem BioAssay (NCATS).

For assay [1], the target named is Cytochrome P450 2D6 (Homo sapiens) (UniProt P10635). Nature of the assay: qHTS Assay for Inhibitors and Substrates of Cytochrome P450 2D6 (AID 891). Also: potency is read from the fitted curve at half-maximal effect; nearly all actives have a fitted effect of over 60% in size. Conditions: recombinant CYP2D6, luciferin-ME EGE luminescence. In short, it runs like this:
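Luminescent read-out of luciferin formed by 5 nM human CYP2D6 demethylating 30 uM Luciferin-ME EGE (Km level) over 60 min at room temperature after NADPH regeneration addition. Data normalized to full inhibition by 1.43 uM quinidine.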
(In general: In qHTS, concentration-response curves come from the screen itself.)

Assay [2] is described as follows: qHTS Assay for Identification of Small Molecule Antagonists for NFkB Signaling Pathway (AID 895; active = well fitted inhibition curve with a large enough effect in the signal ratio, with a control signal flat, not every such curve was filed as active; the % refers to the signal ratio). Conditions: NFkB beta-lactamase reporter cells, FRET ratio 460/530, stimulated with 10 pM TNF alpha; series mostly up to 38.3 µM. In short, it runs like this:
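ME-180 NFkB-bla cells (beta-lactamase under NFkB response element), plated overnight, treated with compound then 10 pM TNF alpha (about EC50) for 5 hrs at 37 C. LiveBLAzer FRET read at 460/530 nm emission, 405 nm excitation.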

Assay [3] deals with Cytochrome P450 2C19 (Homo sapiens) (UniProt P33261). Nature of the assay: qHTS Assay for Inhibitors and Substrates of Cytochrome P450 2C19 (AID 899). Also: potency is read from the fitted curve at half-maximal effect; nearly all actives have a fitted effect of over 60% in size. As to conditions: recombinant CYP2C19, luciferin-H EGE luminescence. The method in brief: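 5 nM human CYP2C19 with 10uM Luciferin-H EGE (at KM) in 50mM KPO4, compound preincubated 10 min at 37C, then NADPH regeneration for 60 min at 37C. Luciferin read by luminescence after detection reagent; normalized to 57uM ketoconazole as full inhibition.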
Cytochrome P450 2C19 (Homo sapiens), sequence (P33261 whole entry, looked up): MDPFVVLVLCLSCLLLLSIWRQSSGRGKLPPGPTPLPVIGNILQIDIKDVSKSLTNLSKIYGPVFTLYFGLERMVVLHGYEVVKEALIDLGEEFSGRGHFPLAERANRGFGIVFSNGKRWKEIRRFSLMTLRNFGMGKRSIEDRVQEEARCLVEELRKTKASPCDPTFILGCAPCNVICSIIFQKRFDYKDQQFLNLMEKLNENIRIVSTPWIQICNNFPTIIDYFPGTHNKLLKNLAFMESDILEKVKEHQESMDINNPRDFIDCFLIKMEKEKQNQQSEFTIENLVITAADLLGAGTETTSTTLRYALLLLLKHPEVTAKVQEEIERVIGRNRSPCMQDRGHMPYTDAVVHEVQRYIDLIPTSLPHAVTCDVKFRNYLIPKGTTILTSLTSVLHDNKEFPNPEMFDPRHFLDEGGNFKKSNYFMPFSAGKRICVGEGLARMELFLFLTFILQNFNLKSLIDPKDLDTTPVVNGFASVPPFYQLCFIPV

For assay [4], the target named is Cytochrome P450 3A4 (Homo sapiens) (UniProt P08684). Nature of the assay: qHTS Assay for Activators of Cytochrome P450 3A4 (AID 885). Also: nearly all actives have a fitted effect of over 65% in size. Conditions: recombinant CYP3A4, Luciferin-PPXE luminescence, 60 min; series mostly up to 57.1 µM. In short, it runs like this: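 Activators are scored by enhanced luminescence from CYP3A4 conversion of luciferin-PPXE (25uM, equal to KM) to luciferin, after 60 min at RT with an NADPH-regenerating system.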
Cytochrome P450 3A4 (Homo sapiens), sequence (P08684 whole entry, looked up): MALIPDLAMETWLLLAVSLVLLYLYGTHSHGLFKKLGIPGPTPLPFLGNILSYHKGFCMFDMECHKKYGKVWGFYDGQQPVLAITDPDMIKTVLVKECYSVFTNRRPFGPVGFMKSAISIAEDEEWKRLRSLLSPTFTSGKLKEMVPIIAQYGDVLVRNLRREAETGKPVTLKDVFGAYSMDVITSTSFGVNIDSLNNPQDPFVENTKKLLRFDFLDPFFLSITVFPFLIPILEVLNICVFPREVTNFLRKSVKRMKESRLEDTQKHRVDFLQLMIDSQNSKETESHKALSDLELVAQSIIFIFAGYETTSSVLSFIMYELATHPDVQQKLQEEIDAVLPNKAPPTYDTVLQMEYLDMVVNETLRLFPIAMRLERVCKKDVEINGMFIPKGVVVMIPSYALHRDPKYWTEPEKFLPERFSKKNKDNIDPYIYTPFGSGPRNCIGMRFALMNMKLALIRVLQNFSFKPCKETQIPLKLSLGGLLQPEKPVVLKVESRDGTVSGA

Assay [5] is described as follows: Confirmation and Secondary Assay for Modulators of Hemoglobin Beta Chain Splicing at IVS2 654 locus (AID 910).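 Also: HeLa cells stably carrying EGFP split by mutant beta-globin IVS2-654 intron.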 Conditions: HeLa EGFP-654 splicing reporter, GFP fluorescence, 48 h; series mostly up to 46.1 µM. In short, it runs like this:
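HeLa cells stably expressing EGFP interrupted by β-globin IVS2-654 intron, seeded overnight in Opti-MEM/2% FCS, then treated 2 days at 37 °C. Restored splicing read as total peak GFP intensity per well by laser scanning cytometry (488 nm excitation, 500–520 nm emission); 500 nM antisense PNA as control.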

The target of assay [6] is Cytochrome P450 3A4 (Homo sapiens) (UniProt P08684). Nature of the assay: qHTS Assay for Inhibitors and Substrates of Cytochrome P450 3A4 (AID 884). Also: nearly all actives have a fitted effect of over 50% in size. As to conditions: recombinant CYP3A4, Luciferin-PPXE luminescence; series mostly up to 57.1 µM. The method in brief: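 Luminescent readout of luciferin produced by CYP3A4 (20 nM) dealkylation of Luciferin-PPXE, 25 uM (its KM). NADPH-driven reaction ran 60 min at RT after 10 min compound preincubation; data scaled to 57 uM ketoconazole as 100% inhibition.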

SMILES strings stand for the structures. Inconclusive results are not listed. A call without a number means that no potency is given here. Calls of active or inactive are those of the source. Unless noted, calls follow the shape of the dose curve; as a rule, active = well fitted curve in the direction sought with a large enough effect; inconclusive = small, poorly fitted or top-dose-only effect, or another doubt; inactive = no such curve, though single readings can be large; an effect the other way counts as inactive or inconclusive.

Cytochrome P450 2D6 (Homo sapiens), sequence (P10635 whole entry, looked up): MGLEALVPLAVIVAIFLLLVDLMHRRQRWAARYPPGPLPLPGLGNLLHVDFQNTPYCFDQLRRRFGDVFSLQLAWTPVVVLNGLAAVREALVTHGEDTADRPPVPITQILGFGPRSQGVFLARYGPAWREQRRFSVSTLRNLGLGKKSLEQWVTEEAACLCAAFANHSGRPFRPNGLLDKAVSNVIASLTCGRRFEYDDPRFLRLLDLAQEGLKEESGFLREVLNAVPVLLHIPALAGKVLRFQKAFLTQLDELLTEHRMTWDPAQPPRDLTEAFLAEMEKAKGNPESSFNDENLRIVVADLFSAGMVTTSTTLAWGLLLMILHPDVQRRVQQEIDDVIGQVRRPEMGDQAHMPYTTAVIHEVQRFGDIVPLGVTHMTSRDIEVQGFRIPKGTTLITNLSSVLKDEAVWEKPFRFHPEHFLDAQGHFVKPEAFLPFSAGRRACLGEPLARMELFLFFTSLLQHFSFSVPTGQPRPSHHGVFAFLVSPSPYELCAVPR

On to `O=C(CCCN1CC=C(n2c(=O)[nH]c3ccccc32)CC1)c1ccc(F)cc1`, for which, in assay [1], the Potency is 3.16 µM (active).
Still for that read-out and setting: then `COc1cc(N)c(Cl)cc1C(=O)NC1CCN(Cc2ccccc2)CC1`, with 0.0126 µM (active).
For the compound `NC(N)=NCc1cccc(I)c1`, in assay [2], the outcome was inactive.
`CN=C(N)NCCC[C@H](N)C(=O)O`: the outcome in assay [2] was inactive.
With `CN(C)CCC[C@@]1(c2ccc(F)cc2)OCc2cc(C#N)ccc21`, in assay [3], the Potency is 3.16 µM (active).
Take `CCOC(=O)c1ccc(N)cc1`: the result in assay [4] and in assay [5] was inactive.
As to `CCc1cc(Cl)c(OC)c(C(=O)NC[C@@H]2CCCN2CC)c1O`, the Potency in assay [1] is 0.0501 µM (active).
With `COC(=O)C(c1ccccc1Cl)N1CCc2sccc2C1` (stereo unspecified), in assay [5], the compound was called inactive.
As to `CCCCc1cc2ccccc2c(OCCN(C)C)n1`, in assay [1], the Potency was 2 µM (active).
`CCN1CCCC(OC(=O)C(c2ccccc2)c2ccccc2)C1` (stereo unspecified): in assay [5], the call was inactive.
Regarding `Nc1ccc(C(=O)NCC(=O)O)cc1`, the Potency entry in assay [6] is “inactive”. Moreover, the compound was called inactive in assay [5].
With `COc1ccc(-c2cc(C(F)F)nn2-c2ccc(S(N)(=O)=O)cc2)cc1F`, the Potency result in assay [6] was “inactive”. The compound was classed as inactive in assay [5].
For the compound `CCN(CC)CCNC(=O)COc1ccc(OC)cc1`, in assay [5], the outcome was inactive.
Still for that read-out and setting: with `COc1ccc(C(=O)c2ccccc2O)c(O)c1` the entry was “inactive”.
On to `Nc1ccc(S(=O)(=O)Nc2cnc3ccccc3n2)cc1`, for which the outcome in assay [4] and in assay [5] was inactive.
As for `CC[C@H](c1ccc(O)cc1)[C@@H](CC)c1ccc(O)cc1`, in assay [4], the result was inactive.
In the case of `Cc1ccccc1OCC(O)CO` (stereo unspecified), in assay [5], the compound was classed as inactive.
With `COc1ccc(CN(CCN(C)C)c2ncccn2)cc1`, in assay [6], the Potency result was “inactive”. Moreover, the compound was classed as inactive in assay [5].
On to `CCOC(=O)[C@H](CCc1ccccc1)N[C@@H](C)C(=O)N1[C@H](C(=O)O)C[C@H]2CCCC[C@@H]21`, for which the Potency entry in assay [6] was “inactive”. In addition, in assay [5], the compound was called inactive.
For `OCCOCCN1CCN(C2=Nc3ccccc3Sc3ccccc32)CC1`, the compound was classed as inactive in assay [5].
For `CCCc1ncc(C[n+]2ccccc2C)c(N)n1`, in assay [6], the Potency entry was “inactive”. The call in assay [5] was inactive.
For the compound `COc1cc(NS(=O)(=O)c2ccc(N)cc2)ncn1`, in assay [5], the call was inactive.
For the compound `CN(C)CCOC(=O)C(c1ccccc1)C1(O)CCCC1` (stereo unspecified), the Potency entry in assay [6] was “inactive”. Also, the compound was classed as inactive in assay [5].
Regarding `CCN(CC)CCNc1ccc(CO)c2sc3ccccc3c(=O)c12`, the outcome in assay [4] and in assay [5] was inactive. Moreover, the Potency in assay [1] is 5.01 µM (active).
With `O=C1C(CCS(=O)c2ccccc2)C(=O)N(c2ccccc2)N1c1ccccc1` (stereo unspecified), the outcome in assay [4] and in assay [5] was inactive.
With `O=C(O)CCC(=O)Nc1ccc(S(=O)(=O)Nc2nccs2)cc1`, the call in assay [5] was inactive.
Take `CN1CCC(OC(c2ccccc2)c2ccccc2)CC1`: in assay [5], the outcome was inactive.
Take `CCN(CC)CCNC(=O)c1cc(Br)c(N)cc1OC`: the compound was called inactive in assay [5].
As to `CCN(CC)CCOC(=O)C(Cc1cccc2ccccc12)CC1CCCO1` (stereo unspecified), the outcome in assay [4] and in assay [5] was inactive.
With `c1ccc(CC2=NCCN2)cc1`, in assay [5], the outcome was inactive.
Turning to `C[N+]12CCC(CC1)C(OC(=O)C(O)(c1ccccc1)c1ccccc1)C2` (stereo unspecified), in assay [6], the Potency entry is “inactive”. In assay [5], the compound was called inactive.
As for `CCCCCCCCNC(C)C(O)c1ccc(SC(C)C)cc1` (stereo unspecified), the compound was called inactive in assay [5].
`Cc1cc(C)cc(OCC2CNC(=O)O2)c1` (stereo unspecified): in assay [6], the Potency result is “inactive”. Besides, the result in assay [5] was inactive.
As for `CC(C)NCC(O)c1ccc2ccccc2c1` (stereo unspecified), the Potency result in assay [6] was “inactive”. In addition, the result in assay [5] was inactive.
As to `CC(=O)NCCCCCC(=O)O`, the Potency entry in assay [6] is “inactive”. In assay [5], the outcome was inactive.
Turning to `CC(=O)Nc1ccc(S(=O)(=O)Nc2ccc([N+](=O)[O-])cc2)cc1`, the compound was classed as inactive in assay [5].
Take `O=C1C(O)=C(O)C(=O)C(O)=C1O`: the Potency entry in assay [6] was “inactive”. The outcome in assay [5] was inactive.
For the compound `Cc1cc(-c2ccccc2)nnc1NCCN1CCOCC1`, the outcome in assay [4] and in assay [5] was inactive.
For `CN(C)CCOC(c1ccc(Cl)cc1)c1ccccn1` (stereo unspecified), the Potency entry in assay [6] is “inactive”. Further, the result in assay [5] was inactive.
`Cc1c(-c2ccccc2)oc2c(C(=O)OCCN3CCCCC3)cccc2c1=O`: in assay [4], the outcome was inactive. Moreover, the Potency in assay [1] was 7.94 µM (active).
Turning to `CC(C(=O)O)c1cccc(Oc2ccccc2)c1` (stereo unspecified), the Potency entry in assay [6] was “inactive”. In addition, in assay [5], the outcome was inactive.
Turning to `CNCCc1ccccn1`, the Potency result in assay [6] was “inactive”. Also, in assay [5], the compound was called inactive.
For `CCN(CC)CCOc1ccc2c(c1)C(=O)c1cc(OCCN(CC)CC)ccc1-2`, in assay [6], the Potency result was “inactive”. The compound was called inactive in assay [5].
